Assay outcomes: PubChem BioAssay, Broad Institute
A selection follows.
aSyn 5UTR act – Activators working through SNCA 5'UTR binding (MLPCN); alpha-synuclein 5'UTR reporter, activators screen; activity score, % (tested at 7.5 µM), hits read low; 7.1% of 300,000 active; AID 1814; in the data active means activity score below about -60%
An asterisk follows results filed as active.

SMILES	aSyn 5UTR act
C/C(=N\NC(=O)OC(C)(C)C)c1ccccc1Br	-84.4*
O=C(/C=C/c1ccc(Cl)cc1Cl)N1CCc2ccccc21	-192.4*
c1ccc(OCc2nc3ccccc3s2)cc1	-122.9*
CNc1oc(-c2ccc(OCc3ccccc3)cc2)nc1C#N	-96.1*
COc1cccc2c1C(=O)c1c(O)c3c(c(O)c1C2=O)C[C@@](O)(C(=O)CO)C[C@@H]3O[C@H]1C[C@H](N)[C@@H](O)[C@H](C)O1	109.3
O=C(Cc1ccccc1)n1nc(-c2ccco2)nc1SCc1ccccc1	-70.8*
Cc1cccc(-c2ncc(S(=O)(=O)C(C)(C)C)c(N)n2)c1	-84.0*
COc1ccccc1CCCNC(=O)C1CCC(=O)N(Cc2ccccc2F)C1 (stereo not given)	-130.4*
O=c1[nH]c(/C=C/c2cccc3ccccc23)nc2ccccc12	-104.2*
O=C(N[C@H]1CC1c1ccccc1)c1ccc([N+](=O)[O-])cc1 (stereo not given in full)	-106.7*
COC(=O)C1(C)CCC(C(=O)Nc2ccccc2)C1(C)C (stereo not given)	62.0
CCC(=O)N1CCc2nc(-c3ccccc3)sc2C1	-179.2*
C=CCn1cccc(C(=O)Nc2ccc(N(C)C)cc2)c1=O	-104.3*
Cc1ccccc1-c1nnc(-c2ccc(Br)cc2)o1	-175.0*
CCCCC1(C)Nc2ccccc2-c2nc3ccccc3n21 (stereo not given)	-146.4*
Cc1nc(-n2[nH]c3c(c2=O)CCCC3)[nH]c(=O)c1Cc1ccccc1	89.8
NC(=O)[C@@H]1CCCN1C(=O)c1ccc2oc(CCc3ccccc3)nc2c1	-63.5*
S=C(N=Nc1ccccc1)NNc1ccccc1	-132.2*
N#Cc1cccc(NC(=O)CSc2nnc(-c3n[nH]c4ccccc34)o2)c1	-276.5*
c1ccc(CNc2ncnc3c2ncn3C2CCCCO2)cc1 (stereo not given)	-104.1*
Cn1c(C(=O)N2CCc3ccccc3C2)cc2oc3ccccc3c21	-137.2*
CCCC(=O)Nc1ccc2oc(-c3cccnc3)nc2c1	-79.8*
COc1ccc(C2OC(=O)CC2C(=O)NCc2ccc(Cl)cc2)cc1OC (stereo not given)	-77.8*
COc1ccc(-c2cc(C(=O)Nc3ccc(C(N)=O)cc3)c3ccccc3n2)cc1	-119.4*
N#C/C(=C/c1cccs1)c1nc2ccccc2[nH]1	-201.4*
SMILES	aSyn 5UTR act
O=C(COc1ccc(Cc2ccccc2)cc1)c1ccc(F)cc1	-71.8*
O=c1cc(-c2ccccc2)c2ccc(O)cc2o1	48.2
O=[N+]([O-])c1ccccc1CSc1nc2ccccc2o1	-193.4*
Cc1cccc(NC(=O)c2ccc(OCC3CCCO3)cc2)c1C (stereo not given)	-69.7*
CCn1nnnc1SCC(=O)c1ccc2c(c1)OCCO2	-137.2*
COc1ccc(Cc2nc(-c3ccc(NC(=O)c4cccnc4)cc3)no2)cc1	75.1
COc1cccc(C(=O)Nc2ccc3[nH]c(=O)[nH]c3c2)c1OC	67.8
COc1cc(Cl)ccc1OCc1cc(C(=O)N(C)CC2CCCCO2)no1 (stereo not given)	-138.9*
CCCCCCCCSc1nnc(-c2ccc(OC)cc2)o1	111.2
Cc1ccc(COC(=O)c2cc([N+](=O)[O-])ccc2N2CCOCC2)cc1	67.9
Cc1ccc(/C(N)=N/OC(=O)c2ccc3ccccc3c2)cc1	-123.9*
O=C(OCC(=O)c1c[nH]c2ccccc12)c1ccc(Br)o1	-129.7*
O=[N+]([O-])/C(C(Cl)=C(Cl)Cl)=C(\Nc1ccc(F)cc1)n1cncn1	-102.4*
Cc1ccn2cc(-c3cccc(NC(=O)c4cccs4)c3)nc2c1	-85.2*
CCOc1ccc(/C=C/C2=Cc3c(sc(NC(=O)CSc4n[nH]c(N)n4)c3C#N)C(C)(C)C2)cc1	-95.0*
COc1ccc2c(=O)c3c(=O)n(-c4ccccc4)c(-c4ccco4)nc3oc2c1	-95.6*
Cc1ccc(S(=O)c2snnc2C)cc1 (stereo not given)	-66.0*
O=C(OCn1ncc(Br)c(Br)c1=O)c1c(F)cccc1F	60.6
O=C1S/C(=C\C=C\c2ccco2)C(=O)N1c1ccc(O)cc1	-244.9*
CCn1c2ccccc2c2cc(NC(=O)CSc3nnc(-c4cccc(C)c4)o3)ccc21	-62.7*
CC1=C(C)CC(C(=O)NCC(=O)c2ccccc2)C(C(=O)O)C1 (stereo not given)	-169.1*
O=S(=O)(Nc1cc(Sc2cccc3cccnc23)c(O)c2ccccc12)c1ccccc1	-138.9*
CCOC(=O)C(C(=O)OCC)C1OC(=O)c2cc3c(cc21)C(=O)OC3C(C(=O)OCC)C(=O)OCC (stereo not given)	-77.3*
C#CCn1cc(/C=N/Nc2nc3ccccc3[nH]2)c2ccccc21	-383.3*
Cc1ccc(/C(N)=N/OC(=O)c2cccc(F)c2)cc1	-262.2*
SMILES	aSyn 5UTR act
COc1ccc(CSc2nc3ccccc3[nH]2)cc1	-189.1*
CCc1nnc(NC(=O)c2ccc(NC(=O)C(C)C)cc2)s1	-100.6*
O=C(NCCSc1ccccc1)c1ccc(CN2CCOCC2)cc1	-126.2*
O=C(Nc1ccon1)c1cc2c(s1)CCCCCC2	-166.8*
Cc1ccc(C(=O)O/N=C(\N)c2ccccn2)c(Cl)c1	107.6
Cc1cccnc1Nc1nc(-c2ccc(O)c(O)c2)cs1	-231.6*
Cc1nc2c(sc3nc4c(cc32)COC(C)(C)C4)c(=O)n1Cc1ccccc1	-108.8*
COc1ccc(NC(=O)c2cc3cccc(OC)c3oc2=Nc2ccc(C(=O)O)cc2)cc1OC	-116.3*
CCc1ccc(Nc2nnc(SCC(=O)Nc3cccc(S(=O)(=O)NC4=NCCCCC4)c3)s2)cc1	-147.2*
CC(=O)c1ccc(Nc2nc(=O)c3cccnc3s2)cc1	-124.2*
O=C(Nc1ccc(Br)c(Cl)c1)c1ccco1	-162.5*
CC(=O)c1c(C)[nH]c(C(=O)Nc2ccc(F)cc2F)c1C	-111.4*
COc1cccc(/C=N/Nc2ccc(Cl)nn2)c1OC	-155.4*
Clc1ccc(N/N=C/c2ccncc2)cc1Cl	-220.8*
Cc1ccc(CSc2nnc(SCC(=O)N/N=C/c3ccccc3OCC(=O)O)s2)cc1	61.7
O=C(N/N=C/c1ccccc1F)c1csc2c1CCCC2	-235.2*
COC(=O)c1ccc(COc2ccc(C)cc2[N+](=O)[O-])o1	-129.9*
CSc1nc2ccc(NC(=O)c3ccc(=O)n(C)n3)cc2s1	-69.7*
Cc1cc(C)c2cccc(NC(=S)NC(=O)c3ccccc3)c2n1	-76.4*
CCOC(=O)c1cnc(-c2ccccc2)nc1N	-148.1*
Cn1c(O)c(/C=N/NC(=O)c2cc3ccccc3cc2O)c2ccccc21	-83.5*
O=C(Nc1ccc(-c2nc3cc(Cl)ccc3o2)cc1)C1CCCO1 (stereo not given)	-81.0*
CCc1ccc(C(=O)Cn2ncc(Cl)c(Cl)c2=O)cc1	-64.0*
N#Cc1ccc(-c2csc(NC(=O)C3CC3)n2)cc1	-64.0*
COc1ccc2nc(-c3ccc(Cl)cc3)cc(C(=O)O)c2c1	-72.2*
SMILES	aSyn 5UTR act
COc1ccc(-c2cccc(C(=O)N3CCOCC3)c2)cc1	-79.8*
Cc1nc(C)c(-c2csc(Nc3ccc(F)cc3)n2)s1	-152.2*
O=C(Nc1cc(-c2ccccc2)[nH]n1)c1ccc(Cl)cc1	-123.7*
CC(C)c1ccc(N(C(=O)c2csnn2)C(C(=O)NC(C)(C)C)c2ccncc2)cc1 (stereo not given)	-158.4*
CCCCC(=O)NC(c1ccccc1Cl)c1ccc2cccnc2c1O (stereo not given)	83.4
c1ccc2c(C3=NNC(=NC4CCCCC4)SC3)c[nH]c2c1	-140.4*
COc1cccc2sc(N(CCCN(C)C)C(=O)c3ccc(S(=O)(=O)N4CCCc5ccccc54)cc3)nc12	64.1
Cc1ccc(NC(=O)c2ccc3ncsc3c2)cc1S(=O)(=O)N(C)C	-148.4*
Cc1nnnn1/C(=C\c1ccccc1)C(=O)OCC(=O)Nc1ccc(Cl)cc1F	-70.5*
O=C(O)c1cc(NN=C2CCN(Cc3ccccc3)CC2)ccc1Cl	-201.9*
COc1ccccc1NC(CC(=O)c1ccccc1)C(=O)OCC(=O)c1ccc(C)cc1 (stereo not given)	-189.7*
N#Cc1ccccc1NC(=O)c1ccccc1OCC(=O)NCc1ccco1	-68.3*
O=C(Nc1nc(-c2nc3ccccc3s2)cs1)c1ccc(S(=O)(=O)N2CCOCC2)cc1	-75.2*
CCCCOc1ccc(-c2nc(=S)[nH][nH]2)cc1	-65.0*
O=C(Nc1ccc(C2SCCS2)cc1)c1ccccc1	-88.3*
c1ccc(Nc2cccc(Nc3ccccc3)c2)cc1	-86.0*
CCOC(=O)c1oc2cccc(OC(C)=O)c2c1C	-84.7*
O=C(/C=C\Nc1ccc(Br)cc1)c1cccnc1	-68.9*
